Assay [1] has as its target Cellular tumor antigen p53 (Homo sapiens) (UniProt P04637). In words: Primary qHTS for small molecule compounds that upregulate eGFP-tagged delta133p53alpha (in N-terminal) cells. (AID 2060322).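 Further: cells pre-induced with doxycycline then dosed without doxycycline; series mostly up to about 56 µM; 0% = DMSO vehicle and 100% = reference activator; nearly all actives have a fitted effect of over 75% in size.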 The following applies: NCI-H358 eGFP-delta133p53alpha fluorescence, 24 h; activation: active compounds read high. In short, it runs like this:
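NCI-H358 cells pre-induced 24 h with 10 ng/ml doxycycline for eGFP-delta133p53alpha, plated dox-free and exposed 24 h at 37C to titrated compounds. Fixed, Hoechst-stained; gated GFP peak intensity by laser scanning cytometry, normalized to DMSO (0%) and 57.5 uM 5-azacytidine (100%).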

Assay [2] addresses Aldehyde dehydrogenase, mitochondrial (Homo sapiens) (UniProt P05091). The assay is described as follows: qHTS for Inhibitors of the Aldehyde Dehydrogenase Family (ALDH2) Primary screen (AID 2061308).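 Further: plate controls were vehicle for no effect and reference inhibitor for full effect; nearly all actives have a fitted effect of over 55% in size.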
The target in assay [3] is Retinaldehyde dehydrogenase 3 (Homo sapiens) (UniProt P47895). The assay is described as follows: qHTS for Inhibitors of the Aldehyde Dehydrogenase Family (ALDH1A3) Validation screen (AID 2061312). Further: on the % scale 0 is the no-effect control and ±100 the full control effect; nearly all actives have a fitted effect of over 45% in size.
Assay [4] shares this target. In words: qHTS for Inhibitors of the Aldehyde Dehydrogenase Family (ALDH1A3) Primary screen (AID 2061315).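 Further: plate controls were DMSO vehicle for no effect and reference inhibitor for full effect.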
A short description of assay [5]: BET inhibitor-based combinations targeting novel dependencies in MECOM-rearranged (r) AML: OCI-AML3 cell line (AID 2202232). Further: nearly all actives have a fitted effect of over 35% in size. Further: potency means the concentration at half of the fitted maximal effect.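 On viability (% of control): series mostly up to about 46 µM; plate controls were DMSO vehicle wells for no effect and wells without cells for full effect.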 The following applies: Potency: OCI-AML3 viability. In short, it runs like this:
(§1)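 Cells were plated at 500 per well and exposed to an 11-point dose series of each drug for 48 hr. Viability was measured by CellTiter-Glo luminescence, normalized to DMSO and empty-well controls, and summarized as AUC and per-cell-line Z-AUC.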

Assay [6] is described as follows: BET inhibitor-based combinations targeting novel dependencies in MECOM-rearranged (r) AML: MV-4-11 cell line (AID 2202233). Further: nearly all actives have a fitted effect of over 45% in size. Further: potency means the concentration at half of the fitted maximal effect. In short, it runs like this:
(§2)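 Activity is given as area under the curve and as Z-AUC, mean-centred within each cell line. It comes from 11-point dose curves normalized to DMSO and empty wells. CellTiter-Glo luminescence was read after 48 hr drug exposure of 500 cells/well.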

Assay [7] can be described thus: BET inhibitor-based combinations targeting novel dependencies in MECOM-rearranged (r) AML: AML-191 cell line (AID 2202236; further: nearly all actives have a fitted effect of over 35% in size; further: potency means the concentration at half of the fitted maximal effect;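 on viability (% of control): plate controls were vehicle wells for no effect and wells without cells for full effect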). The method in brief: as §1
The nature of assay [8]: BET inhibitor-based combinations targeting novel dependencies in MECOM-rearranged (r) AML: HNT-34 cell line (AID 2202234). Further: nearly all actives have a fitted effect of over 35% in size. Further: potency means the concentration at half of the fitted maximal effect.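 On viability (% of control): plate controls were vehicle wells for no effect and cell-free wells for full effect.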 The method in brief:
as §2

Assay [9] can be described thus: BET inhibitor-based combinations targeting novel dependencies in MECOM-rearranged (r) AML: UCSD-AML1 cell line (AID 2202235). Further: nearly all actives have a fitted effect of over 40% in size. Further: potency means the concentration at half of the fitted maximal effect.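 On viability (% of control): series mostly up to about 46 µM; plate controls were DMSO vehicle wells for no effect and blank wells for full effect.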 In short, it runs like this:
as §2

Assay [10] is described as follows: BET inhibitor-based combinations targeting novel dependencies in MECOM-rearranged (r) AML: AML-194 cell line (AID 2202237; further: nearly all actives have a fitted effect of over 40% in size; further: potency means the concentration at half of the fitted maximal effect;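 on viability (% of control): plate controls were vehicle wells for no effect and wells without cells for full effect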). The method in brief: as §1
For assay [11], the target named is Retinal dehydrogenase 2 (Homo sapiens) (UniProt O94788). In words: qHTS for Inhibitors of the Aldehyde Dehydrogenase Family (ALDH1A2) Confirmation screens (AID 2061314). Further: nearly all actives have a fitted effect of over 65% in size.

Each structure is given as a SMILES string. “And” between values parts separate entries of the source, which are not always exact repeats. Equal entries are not always repeated. Results filed as inconclusive are left out. Unmarked numbers belong to inactive results. The source made the active and inactive calls. The call rests on the fitted dose curve; in most records, active means well fitted curve in the direction sought with a large enough effect; inconclusive means small, poorly fitted or top-dose-only effect, or another doubt; inactive means no such curve, though single readings can be large; an effect the other way counts as inactive or inconclusive.

Sequence of Cellular tumor antigen p53 (Homo sapiens) (P04637 whole entry, looked up): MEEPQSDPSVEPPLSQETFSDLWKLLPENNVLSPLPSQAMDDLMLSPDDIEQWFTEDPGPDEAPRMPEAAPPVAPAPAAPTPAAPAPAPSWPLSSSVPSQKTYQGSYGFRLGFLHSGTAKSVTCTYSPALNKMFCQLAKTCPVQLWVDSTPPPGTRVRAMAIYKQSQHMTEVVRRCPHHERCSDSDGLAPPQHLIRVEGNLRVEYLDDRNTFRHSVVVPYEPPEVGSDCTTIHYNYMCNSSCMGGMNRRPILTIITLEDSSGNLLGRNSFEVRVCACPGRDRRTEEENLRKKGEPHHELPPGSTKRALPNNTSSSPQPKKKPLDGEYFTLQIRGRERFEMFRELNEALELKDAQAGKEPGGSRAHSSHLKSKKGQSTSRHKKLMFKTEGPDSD

With `Cn1cc(-c2cnn3c(N)c(Br)c([C@@H]4CCCNC4)nc23)cn1`, in assay [1], the activation is 3.82%. The Potency result in assay [2], in [3] and in assay [4] was “inactive” throughout. Further, the Potency is 13.2 µM (active) in assay [5] and 0.468 µM (active) in assay [6].
As for `FC(F)(F)c1ccc(CNc2ccc(Cc3c[nH]c4ncccc34)cn2)cc1`, the activation in [1] was 2.39%. Besides, the Potency entry in [2], in assay [3] and in assay [4] was “inactive” in each case. Moreover, the values for the Potency in assay [5], in [6] and in assay [7] were 20.9 µM (active), 0.525 µM (active) and 13.2 µM (active), respectively.
For the compound `C[C@@]1(c2cc(-c3cncnc3)c(F)cc2F)CCSC(N)=N1`, the activation in assay [1] is 19.2% and -1.91%. Moreover, the Potency entry in assay [2], in [3], in [4], in assay [5], in [6] and in assay [8] was “inactive” each time. Moreover, the Potency entry in [9], in [7] and in [10] was “inactive” each time.
Turning to `Cn1c(CNc2ccc(C(=N)N)cc2)nc2cc(C(=O)N(CCC(=O)O)c3ccccn3)ccc21`, in [1], the activation is 22.7% and -0.477%. Besides, the Potency entry in assay [2], in assay [3] and in assay [4] was “inactive” each time. Besides, the viability (% of control) is 119% [at 0.315 µM] in assay [5], 104% [at 0.315 µM] in assay [8], 101% [at 0.315 µM] in assay [7] and 118% [at 0.315 µM] in assay [10].
Take `CC(C)(N)C(=O)N[C@H](COCc1ccccc1)C(=O)N1CCC2(CC1)CN(S(C)(=O)=O)c1ccccc12`: the activation in [1] was 18.6% and 11%. Besides, the Potency entry in assay [2], in [3] and in assay [4] was “inactive” in each case. The Potency was 11.8 µM (active) in assay [5], 10.5 µM (active) in assay [6] and 20.9 µM (active) in [7].
`CC(C)N(CCCNC(=O)Nc1ccc(C(C)(C)C)cc1)C[C@H]1O[C@@H](n2cc(Br)c3c(N)ncnc32)[C@H](O)[C@@H]1O`: the activation in assay [1] is -6.7%. The Potency result in assay [2], in [3], in assay [4] and in assay [9] was “inactive” in each case. For the same compound, the Potency is 23.5 µM (active) in assay [5], 26.3 µM (active) in assay [8] and 23.5 µM (active) in [10].
On to `Cc1c(F)cc(C(=O)NC2CC2)cc1-c1ccc(C(=O)NCC(C)(C)C)cn1`, for which the activation in [1] is 2.86%. The Potency entry in assay [2], in assay [3], in [4], in assay [5], in assay [6] and in [8] was “inactive” each time. The Potency entry in assay [9], in assay [7] and in assay [10] was “inactive” throughout.
`COc1ccc(-n2c(SCCCN3C(=O)c4cccc5cccc(c45)C3=O)nnc2-c2ccncc2)cc1`: the activation in assay [1] was -13.4%. For the same compound, the Potency result in assay [2], in [3], in [4], in [5], in assay [6] and in assay [8] was “inactive” throughout. Further, the Potency result in assay [7] and in [10] was “inactive” in each case.
For `COc1nc(C)cnc1NS(=O)(=O)c1cccnc1-c1ccc(-c2nnco2)cc1`, in assay [1], the activation is 13.1% and 3.34%. For the same compound, the Potency result in [2], in assay [3], in [4], in assay [5], in assay [6] and in assay [9] was “inactive” throughout. Also, the Potency entry in assay [7] and in [10] was “inactive” each time.
For `NC1(C(=O)N[C@@H](CCO)c2ccc(Cl)cc2)CCN(c2ncnc3[nH]ccc23)CC1`, the activation in [1] was 7.49%. The Potency entry in assay [2], in assay [3] and in [4] was “inactive” throughout. In addition, the Potency in assay [5] was 6.61 µM (active); in assay [6], 4.17 µM (active); in assay [8] it was 10.5 µM (active); in assay [9] it was 1.48 µM (active).
For the compound `COc1ccc2c(Oc3ccc(NC(=O)c4c(C)n(CC(C)(C)O)n(-c5ccccc5)c4=O)cc3F)ccnc2c1`, the activation in [1] is -9.3% and -1.91%. Also, the Potency entry in [2], in assay [3], in [4] and in assay [9] was “inactive” each time. The Potency in assay [6] was 0.209 µM (active); in [8] it was 4.68 µM (active); in assay [7] it was 20.9 µM (active).
In the case of `CNC(=O)c1ccc2c(C(=Nc3cccc(CN(C)C)c3)c3ccccc3)c(O)[nH]c2c1`, the activation in assay [1] was -0.477%. Further, the Potency result in assay [2], in [3] and in assay [9] was “inactive” throughout. Besides, the figures for the Potency in assay [6] and in [8] were 1.66 µM (active) and 20.9 µM (active), respectively.
In the case of `O=C(NCC(=O)N1CC[C@H](NC2CCC(O)(c3ccc(-c4ncccn4)cn3)CC2)C1)c1cccc(C(F)(F)F)c1` (stereo partly drawn), the activation in [1] was 5.25%. For the same compound, the Potency result in assay [2], in [3], in assay [4], in [8], in assay [9] and in assay [7] was “inactive” each time. The Potency in assay [6] is 10.5 µM (active).
As to `CN[C@@H](C)C(=O)N[C@H]1CN(C(=O)CC(C)C)CC[C@H]2CC[C@@H](C(=O)NC(c3ccccc3)c3ccccc3)N2C1=O`, the activation in assay [1] was 28.1%. In addition, the Potency result in assay [2], in assay [3], in [4] and in [10] was “inactive” throughout.
Turning to `CC1(C)CC[C@]2(C(=O)O[C@@H]3O[C@H](CO)[C@@H](O)[C@H](O)[C@H]3O)CC[C@]3(C)C(=CCC4[C@@]5(C)C[C@@H](O)[C@H](O)[C@@](C)(CO)C5CC[C@]43C)C2[C@@H]1O` (stereo partly drawn), the activation in [1] is 8.93%. Moreover, the Potency result in assay [2], in [11] and in assay [4] was “inactive” throughout.
On to `CN(C(=O)c1ccc(F)cc1C(F)(F)F)C1CCN(c2nnc(-c3ccnn3C)c3ccccc23)CC1`, for which the activation in assay [1] is 36.5% and 1.43%. For the same compound, the Potency result in assay [2], in assay [3], in assay [4], in assay [9] and in assay [10] was “inactive” throughout. In addition, the Potency in [6] is 16.6 µM (active).
For the compound `Cc1nn(C)c(COc2ccc(N3CCN(S(=O)(=O)N(C)C)CC3)cc2)c1-c1cccc2c(CCCOc3cccc4ccccc34)c(C(=O)O)n(CCN3CCOCC3)c12`, the activation in assay [1] was -22.8%. The Potency result in [2], in assay [3], in assay [4], in assay [9], in assay [7] and in assay [10] was “inactive” each time. Also, the Potency in assay [6] was 6.61 µM (active).
Consider `COC(=O)Cc1cc2c(c([N+](=O)[O-])c1)N(C(=O)CC[C@H](N)C(=O)O)CC2`, for which the activation in assay [1] was -7.67%. Besides, the Potency result in assay [2], in [11] and in assay [4] was “inactive” each time.
Turning to `Cc1cc(N2CCOCC2)ccc1Nc1nc(NC2CCCCC2)c2[nH]cnc2n1`, in assay [1], the activation is 7.16%. Moreover, the Potency result in assay [2], in assay [3] and in assay [4] was “inactive” throughout. The values for the Potency in assay [6] and in [10] were 1.32 µM (active) and 4.17 µM (active), respectively.

These data come from PubChem BioAssay (NCATS).
